# Experimental data from the supplement of paper PMC4022240.
# ± gives the standard deviation.
# Experiments:
# Assay in all cases: peptide microarray binding signal (635 nm), min-max normalized on array (fraction of array maximum); higher = stronger binding
# [1] = target: T1, HaloTag-ATRX ADD domain (163-292)
# T1 chain: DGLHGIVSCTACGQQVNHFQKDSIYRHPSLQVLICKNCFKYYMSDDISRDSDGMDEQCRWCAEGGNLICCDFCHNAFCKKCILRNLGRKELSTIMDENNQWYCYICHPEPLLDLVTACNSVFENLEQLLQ
# Method in brief: (§1)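 Triplicate spots of histone 13-mer peptide–cellulose conjugates with a Cy3 tracer were printed on nitrocellulose and probed for 1 h at 4°C with biotin-labelled HaloTag reader fusions (10 nM to 1 μM) plus streptavidin-Alexa Fluor 647 or rabbit histone antibodies (1:10,000 to 1:2,000) plus anti-rabbit Alexa 647. An Axon GenePix 4000B read the 635 nm channel. Binding signal is the spot-triplicate mean intensity after min-max scaling within each library.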
# [2] = target: HaloTag-ING2 PHD (mouse Ing2 200-280)
# Method in brief: as §1
# [3] = target: anti-H3K4me3 antibody ab8580
# Method in brief: as §1
# [4] = target: anti-H3K9me3 antibody ab8898
# Method in brief: as §1
# [5] = peptide region: H3 50-62, peptide modifications: H3S57ph, binder concentration: 1:2,000 dilution
# [6] = peptide region: H3 50-62, peptide modifications: H3S57ph, binder concentration: 1:10,000 dilution
# [7] = peptide region: H3 73-85, peptide modifications: H3K79me3 H3T80ph, binder concentration: 1:2,000 dilution
# [8] = peptide region: H3 73-85, peptide modifications: H3K79me3 H3T80ph, binder concentration: 1:10,000 dilution
# [9] = peptide region: H3 112-124, peptide modifications: H3K115ac H3R116me1, binder concentration: 1:2,000 dilution
# [10] = peptide region: H3 112-124, peptide modifications: H3K115ac H3R116me1, binder concentration: 1:10,000 dilution
# [11] = peptide region: H3 112-124, peptide modifications: H3K115ac H3R116cit, binder concentration: 1:2,000 dilution
# [12] = peptide region: H3 112-124, peptide modifications: H3K115ac H3R116cit, binder concentration: 1:10,000 dilution
# [13] = peptide region: H3 73-85, peptide modifications: H3K79ac, binder concentration: 1:2,000 dilution
# [14] = peptide region: H3 73-85, peptide modifications: H3K79ac, binder concentration: 1:10,000 dilution
binder,measurement,setting,value
EIRRYQKSTELLI [H3 50-62 E I R R Y Q K Sph T E L L I],peptide microarray binding signal,"[1]; peptide region: H3 50-62, peptide modifications: H3S57ph, binder concentration: 50 nM",0.000878 ± 5.7e-05
same,peptide microarray binding signal,"[1]; peptide region: H3 50-62, peptide modifications: H3S57ph, binder concentration: 500 nM",0.00167 ± 0.00017
same,peptide microarray binding signal,"[2]; peptide region: H3 50-62, peptide modifications: H3S57ph, binder concentration: 10 nM",0.00179 ± 2.8e-05
same,peptide microarray binding signal,"[2]; peptide region: H3 50-62, peptide modifications: H3S57ph, binder concentration: 100 nM",0.00085 ± 3.4e-05
same,peptide microarray binding signal,[3]; [5],0.000132 ± 5.8e-06
same,peptide microarray binding signal,[3]; [6],0.000228 ± 4.4e-06
same,peptide microarray binding signal,[4]; [5],0.000755 ± 0.00012
same,peptide microarray binding signal,[4]; [6],0.000461 ± 8.7e-06
EIAQDFKTDLRFQ [H3 73-85 E I A Q D F Kme3 Tph D L R F Q],peptide microarray binding signal,"[1]; peptide region: H3 73-85, peptide modifications: H3K79me3 H3T80ph, binder concentration: 50 nM",0.001066 ± 5.3e-06
same,peptide microarray binding signal,"[1]; peptide region: H3 73-85, peptide modifications: H3K79me3 H3T80ph, binder concentration: 500 nM",0.0021 ± 0.00018
same,peptide microarray binding signal,"[2]; peptide region: H3 73-85, peptide modifications: H3K79me3 H3T80ph, binder concentration: 10 nM",0.00221 ± 6.6e-05
same,peptide microarray binding signal,"[2]; peptide region: H3 73-85, peptide modifications: H3K79me3 H3T80ph, binder concentration: 100 nM",0.00333 ± 0.0011
same,peptide microarray binding signal,[3]; [7],0.000887 ± 9.8e-05
same,peptide microarray binding signal,[3]; [8],0.00183 ± 0.00035
same,peptide microarray binding signal,[4]; [7],0.0135 ± 0.0079
same,peptide microarray binding signal,[4]; [8],0.00577 ± 0.0016
IHAKRVTIMPKDI [H3 112-124 I H A Kac Rme V T I M P K D I],peptide microarray binding signal,"[1]; peptide region: H3 112-124, peptide modifications: H3K115ac H3R116me1, binder concentration: 50 nM",0.0108 ± 0.00025
same,peptide microarray binding signal,"[1]; peptide region: H3 112-124, peptide modifications: H3K115ac H3R116me1, binder concentration: 500 nM",0.0193 ± 0.00083
same,peptide microarray binding signal,"[2]; peptide region: H3 112-124, peptide modifications: H3K115ac H3R116me1, binder concentration: 10 nM",0.0322 ± 0.0019
same,peptide microarray binding signal,"[2]; peptide region: H3 112-124, peptide modifications: H3K115ac H3R116me1, binder concentration: 100 nM",0.0449 ± 0.0042
same,peptide microarray binding signal,[3]; [9],0.00519 ± 0.0005
same,peptide microarray binding signal,[3]; [10],0.00542 ± 0.00027
same,peptide microarray binding signal,[4]; [9],0.00293 ± 0.00034
same,peptide microarray binding signal,[4]; [10],0.00254 ± 3.9e-05
IHAKRVTIMPKDI [H3 112-124 I H A Kac Rcit V T I M P K D I],peptide microarray binding signal,"[1]; peptide region: H3 112-124, peptide modifications: H3K115ac H3R116cit, binder concentration: 50 nM",0.00668 ± 0.00021
same,peptide microarray binding signal,"[1]; peptide region: H3 112-124, peptide modifications: H3K115ac H3R116cit, binder concentration: 500 nM",0.0105 ± 0.00017
same,peptide microarray binding signal,"[2]; peptide region: H3 112-124, peptide modifications: H3K115ac H3R116cit, binder concentration: 10 nM",0.0109 ± 0.00031
same,peptide microarray binding signal,"[2]; peptide region: H3 112-124, peptide modifications: H3K115ac H3R116cit, binder concentration: 100 nM",0.016 ± 0.00067
same,peptide microarray binding signal,[3]; [11],0.00179 ± 5.5e-05
same,peptide microarray binding signal,[3]; [12],0.00211 ± 3.4e-05
same,peptide microarray binding signal,[4]; [11],0.00154 ± 1.8e-05
same,peptide microarray binding signal,[4]; [12],0.00127 ± 1.3e-05
EIAQDFKTDLRFQ [H3 73-85 E I A Q D F Kac T D L R F Q],peptide microarray binding signal,"[1]; peptide region: H3 73-85, peptide modifications: H3K79ac, binder concentration: 50 nM",0.003981 ± 1.6e-05
same,peptide microarray binding signal,"[1]; peptide region: H3 73-85, peptide modifications: H3K79ac, binder concentration: 500 nM",0.0121 ± 0.0025
same,peptide microarray binding signal,"[2]; peptide region: H3 73-85, peptide modifications: H3K79ac, binder concentration: 10 nM",0.00537 ± 0.00042
same,peptide microarray binding signal,"[2]; peptide region: H3 73-85, peptide modifications: H3K79ac, binder concentration: 100 nM",0.00298 ± 0.00043
same,peptide microarray binding signal,[3]; [13],0.00166 ± 0.00016
same,peptide microarray binding signal,[3]; [14],0.00428 ± 0.00088
same,peptide microarray binding signal,[4]; [13],0.0114 ± 0.0038
same,peptide microarray binding signal,[4]; [14],0.0106 ± 0.0027
